Shown are actives, neighbours in structure and some others; about 1.3% of the full set was active somewhere.
LYPLA1 counter: counter-screen for PME1 inhibitors: inhibitors of human LYPLA1 | O75608 | recombinant LYPLA1, FP-Rh probe fluorescence polarization | inhibition, % at 5.9 µM | 320,000 compounds, 0.16% hits;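 active = inhibition above the mean of all tested compounds plus 3 SD, set per campaign, cut at about 14% in these data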;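 also: inhibitors block serine hydrolase probe labeling of LYPLA1 so polarization falls; 0% = enzyme with DMSO and 100% = wells lacking LYPLA1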
Target sequence (O75608 whole entry, looked up): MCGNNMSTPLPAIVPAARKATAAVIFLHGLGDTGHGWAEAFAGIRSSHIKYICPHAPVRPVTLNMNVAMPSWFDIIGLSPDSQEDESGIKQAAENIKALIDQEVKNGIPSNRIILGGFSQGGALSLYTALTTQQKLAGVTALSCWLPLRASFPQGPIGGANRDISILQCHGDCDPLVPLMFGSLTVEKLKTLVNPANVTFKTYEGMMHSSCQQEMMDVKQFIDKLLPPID
Fam108B counter: counter-screen for RBBP9 inhibitors: inhibitors of mouse Fam108B; recombinant Fam108B, FP-Rh probe fluorescence polarization; 300,000 compounds, 0.33% hits; AID 1947; inhibition, % at 9.51 µM;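 active = inhibition above the screen mean inhibition plus 3 SD, computed separately per campaign, cut at about 18% in these data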;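 also: inhibitors lower polarization as less probe binds the enzyme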
PME-1 inh: blocks human protein phosphatase methylesterase 1; recombinant PME-1, FP-Rh probe fluorescence polarization; inhibition, % at 5.9 µM; 320,000 compounds, 0.53% hits;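 active = inhibition above the campaign mean of all compounds plus 3 SD, cut at about 26% in these data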;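 also: competitive labeling of PME-1 active site by serine hydrolase directed probe; 0% = PME-1 with DMSO and 100% = wells lacking PME-1 enzyme; inhibitors block probe labeling so polarization falls and inhibition rises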
Target sequence (Q9Y570 whole entry, looked up): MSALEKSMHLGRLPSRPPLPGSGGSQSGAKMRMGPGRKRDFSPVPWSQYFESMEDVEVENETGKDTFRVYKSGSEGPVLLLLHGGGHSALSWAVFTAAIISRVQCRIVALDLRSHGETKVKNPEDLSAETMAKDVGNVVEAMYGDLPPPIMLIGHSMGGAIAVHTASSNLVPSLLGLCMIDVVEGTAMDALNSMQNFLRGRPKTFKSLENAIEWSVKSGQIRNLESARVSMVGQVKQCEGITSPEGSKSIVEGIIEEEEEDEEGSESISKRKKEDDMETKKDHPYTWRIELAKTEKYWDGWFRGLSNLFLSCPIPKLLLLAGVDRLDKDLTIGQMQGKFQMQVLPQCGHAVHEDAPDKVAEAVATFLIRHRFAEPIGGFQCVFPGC
PREPL inh: inhibitors of human prolyl oligopeptidase-like enzyme PREPL | recombinant PREPL, fluorescence polarization activity-based probe | inhibition, % at 5.96 µM | AID 2751 | Q4J6C6 | 320,000 compounds, 0.68% hits; in the data active = inhibition above about 43%;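 also: 0% = enzyme with DMSO and 100% = wells lacking enzyme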
LYPLA2 counter: LYPLA2 (human) inhibition in PME1 counter-screen | O95372 | recombinant LYPLA2, FP-Rh probe fluorescence polarization | 320,000 compounds, 0.38% hits | AID 2177 | inhibition, % at 5.9 µM;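 active = inhibition above the screen-wide mean plus 3 SD, limit set per campaign, cut at about 26% in these data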;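 also: 0% = LYPLA2 with DMSO and 100% = wells lacking LYPLA2 enzyme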
* hit, by the source's call.

Results for Cc1cc(C)c(NC(=O)COC(=O)c2cccc3c2C(=O)c2ccccc2C3=O)c(C)c1 ?
LYPLA1 counter: -5; Fam108B counter: 10; PME-1 inh: 46*; PREPL inh: 26; LYPLA2 counter: 2

How did O=C(Nc1cccc(-c2cccc(F)c2)c1)C1CCN(C2CCOCC2)CC1 do in these assays?
LYPLA1 counter: 0; Fam108B counter: 1; PME-1 inh: -1; PREPL inh: -22; LYPLA2 counter: 5

How did CCOC(=O)c1cn(Cc2ccc(C)cc2)c2cc(F)ccc2c1=O do in these assays?
LYPLA1 counter: 1; Fam108B counter: -2; PME-1 inh: -6; PREPL inh: -7; LYPLA2 counter: 2

How did COc1ccc(-n2c(N)c(C(=O)NCc3ccco3)c3nc4ccccc4nc32)cc1 do in these assays?
LYPLA1 counter: -6; Fam108B counter: 0; PME-1 inh: 2; PREPL inh: 9; LYPLA2 counter: -7

Results for CN(C)S(=O)(=O)c1ccc(-c2csc(N/N=C/c3ccco3)n2)cc1 ?
LYPLA1 counter: 0; Fam108B counter: 10; PME-1 inh: 16; PREPL inh: 1; LYPLA2 counter: 10

How did N#C/C(=C/c1ccc(N2CCCC2)c([N+](=O)[O-])c1)c1nc2ccccc2[nH]1 do in these assays?
LYPLA1 counter: 3; Fam108B counter: 4; PME-1 inh: 29*; PREPL inh: 14; LYPLA2 counter: 7

What do the screens show for `Cc1cc(Br)ccc1N=C1NC(=O)CS1`?
LYPLA1 counter: 1; Fam108B counter: -2; PME-1 inh: 60*; PREPL inh: 17; LYPLA2 counter: -1

Results for O=C(Cc1coc2cc3c(cc12)CCC3)NC1CCCCCCC1 ?
LYPLA1 counter: -7; Fam108B counter: -2; PME-1 inh: -2; PREPL inh: -20; LYPLA2 counter: -5

Results for COc1ccc(N=Nc2nc(-c3ccccc3)c(-c3ccccc3)[nH]2)cc1 ?
LYPLA1 counter: -4; Fam108B counter: 10; PME-1 inh: 28*; PREPL inh: 12; LYPLA2 counter: -5

What do the screens show for `CCc1ccccc1NC(=O)CN(c1ccc(OC)cc1OC)S(=O)(=O)c1ccccc1`?
LYPLA1 counter: 1; Fam108B counter: 1; PME-1 inh: -6; PREPL inh: 9; LYPLA2 counter: -2

How did CC(C)(C)[C@@H]1CCC(=O)N(CC[C@H](N=[N+]=[N-])c2ccccc2)CC1 do in these assays?
LYPLA1 counter: 4; Fam108B counter: -1; PME-1 inh: 1; PREPL inh: 3; LYPLA2 counter: 0

Results for COc1ccc(NC(=O)c2c[nH]n3c(=O)cc(C4CCN(C(=O)OC(C)(C)C)CC4)nc23)cc1Cl ?
LYPLA1 counter: 1; Fam108B counter: 5; PME-1 inh: 33*; PREPL inh: 27; LYPLA2 counter: -3

How did CC1=Nc2ccccc2/C1=C/c1sc(=N)n(-c2nccs2)c1O do in these assays?
LYPLA1 counter: 4; Fam108B counter: 13; PME-1 inh: 39*; PREPL inh: 4; LYPLA2 counter: 0

What do the screens show for `CN(C)CCNC(=S)Nc1ccc(F)c(F)c1F`?
LYPLA1 counter: -2; Fam108B counter: -4; PME-1 inh: 5; PREPL inh: 1; LYPLA2 counter: 0

How did Cc1cc(-c2ccccc2)nc(N/N=C/c2ccc(O)cc2O)n1 do in these assays?
LYPLA1 counter: -9; Fam108B counter: 7; PME-1 inh: 40*; PREPL inh: 28; LYPLA2 counter: -1

Results for CN(C)S(=O)(=O)c1cccc(NC(=O)c2cc([N+](=O)[O-])ccc2N2CCCCC2)c1 ?
LYPLA1 counter: -4; PME-1 inh: 46*; PREPL inh: 11; LYPLA2 counter: 0

How did CCCc1cc(=O)oc2cc(OCC(=O)NCCCN3CCOCC3)ccc12 do in these assays?
LYPLA1 counter: -1; Fam108B counter: 2; PME-1 inh: 0; PREPL inh: 6; LYPLA2 counter: -1

How did Cc1ccc2c(c1)[nH]c1c(N3CCN(Cc4ccccc4)CC3)ncnc12 do in these assays?
LYPLA1 counter: -1; Fam108B counter: 7; PME-1 inh: 7; PREPL inh: 55*; LYPLA2 counter: -2

What do the screens show for `COc1cccc(NC(=O)CCNS(=O)(=O)c2cccc3nonc23)c1`?
LYPLA1 counter: 0; Fam108B counter: 2; PME-1 inh: 0; PREPL inh: 0; LYPLA2 counter: 6

Results for O=C(NCCc1ccccc1)C(=O)NCCC1CCCCN1S(=O)(=O)c1cccs1 (configuration not stated) ?
LYPLA1 counter: 0; Fam108B counter: -3; PME-1 inh: 4; PREPL inh: 5; LYPLA2 counter: 3

How did Cc1cc(N=Nc2ccc(C)c(N=Nc3cc(C)c(N)cc3N)c2)c(N)cc1N do in these assays?
LYPLA1 counter: 0; Fam108B counter: 10; PME-1 inh: 9; PREPL inh: 70*; LYPLA2 counter: -1

What do the screens show for `COc1ccccc1NC(=O)CN1CCN(c2ccccc2)CC1`?
LYPLA1 counter: -3; Fam108B counter: 1; PME-1 inh: 0; PREPL inh: 42; LYPLA2 counter: -5

How did COc1ccccc1/C=C/C=c1\sc2nc(=O)c(Cc3ccccc3)nn2c1=O do in these assays?
LYPLA1 counter: -4; Fam108B counter: -10; PME-1 inh: -2; PREPL inh: 12; LYPLA2 counter: -5

How did CCC(C(=O)NCc1ccccn1)n1c2ccccc2c2nc(=O)cc(C)n21 (configuration not stated) do in these assays?
LYPLA1 counter: -2; Fam108B counter: 3; PME-1 inh: -1; PREPL inh: -4; LYPLA2 counter: -4

How did Cc1sc2ncnc(N3CCC(C(=O)Nc4nnc(CC(C)C)s4)CC3)c2c1C do in these assays?
LYPLA1 counter: 7; Fam108B counter: 4; PME-1 inh: 5; PREPL inh: 6; LYPLA2 counter: 14

What do the screens show for `CC(C)(C)c1ccc(OCC(=O)N/N=C/c2ccc(N3CCOCC3)cc2)cc1`?
LYPLA1 counter: 4; Fam108B counter: -2; PME-1 inh: 5; PREPL inh: 65*; LYPLA2 counter: 6

Results for Cn1c(O)c(C2=c3ccccc3=NC2=O)[nH]c1=S ?
LYPLA1 counter: 3; Fam108B counter: 0; PME-1 inh: 4; PREPL inh: 4; LYPLA2 counter: 14

Results for CCOC(=O)c1c2c3c(cccc3n(C)c1=O)C(=O)c1ccccc1-2 ?
LYPLA1 counter: 10; Fam108B counter: 11; PME-1 inh: 28*; PREPL inh: 24; LYPLA2 counter: 13

How did COc1cccc(N2CCN(S(=O)(=O)c3ccc(-c4coc(C)n4)cc3)CC2)c1 do in these assays?
LYPLA1 counter: 1; Fam108B counter: 3; PME-1 inh: -1; PREPL inh: 9; LYPLA2 counter: 2

Results for O=C(N/N=C/c1c[nH]c2ccccc12)c1ccc([N+](=O)[O-])cc1Cl ?
LYPLA1 counter: 2; Fam108B counter: 15; PME-1 inh: 26*; PREPL inh: 20; LYPLA2 counter: 7

What do the screens show for `CCn1c(SCC(=O)Nc2cccc(S(=O)(=O)N(C)c3ccccc3)c2)nnc1C1CC1`?
LYPLA1 counter: -5; PME-1 inh: 10; PREPL inh: 12; LYPLA2 counter: -5
